PubChem BioAssay

How the values were obtained:
[1] = target: Tumor necrosis factor receptor superfamily member 10B (Homo sapiens) (UniProt O14763); test: viability loss of caspase-8 NB7 cells with TRAIL – with/without TRAIL, luminescence panel, confirmation (AID 651596); conditions: NB7 neuroblastoma + caspase-8, TRAIL sensitization, NB7 Caspase-8, with TRAIL, mean of runs, at 10 µM, stronger effect = higher value
[2] = as above; conditions: NB7 neuroblastoma + caspase-8, without TRAIL, NB7 Caspase-8, without TRAIL, mean of runs, at 10 µM

Tumor necrosis factor receptor superfamily member 10B (Homo sapiens), sequence (O14763 whole entry, looked up): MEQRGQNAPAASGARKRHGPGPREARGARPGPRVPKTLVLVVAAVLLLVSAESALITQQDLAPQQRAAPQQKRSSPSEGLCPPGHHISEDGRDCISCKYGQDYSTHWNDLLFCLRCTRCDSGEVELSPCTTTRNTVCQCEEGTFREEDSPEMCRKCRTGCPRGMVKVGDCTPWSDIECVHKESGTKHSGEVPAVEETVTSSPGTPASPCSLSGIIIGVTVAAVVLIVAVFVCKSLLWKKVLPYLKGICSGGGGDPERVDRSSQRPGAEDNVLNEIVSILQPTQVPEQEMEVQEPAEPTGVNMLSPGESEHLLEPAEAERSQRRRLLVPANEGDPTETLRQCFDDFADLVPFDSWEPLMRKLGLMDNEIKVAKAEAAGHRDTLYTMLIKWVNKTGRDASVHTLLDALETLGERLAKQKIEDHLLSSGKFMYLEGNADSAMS

| Structure (SMILES) | activity [1] [%] | activity [2] [%] |
| --- | --- | --- |
| CCCc1cc(=O)[nH]c(SCC(=O)c2c(N)n(CC(C)C)c(=O)n(C)c2=O)n1 | 80.5 | 83.7 |
| Cc1ccc(-c2cnc3cc(C)nn3c2)cc1 | 73.9 | 66.8 |
| C=CCNc1nc(NCc2ccc(NC(C)=O)cc2)c2sc(-c3ccccc3)cc2n1 | 46.1 | 43.1 |
| COc1cccc(C=Cc2nccc3ccccc23)c1OC | 69.2 | 67.1 |
| Brc1ccc(-c2ccc(/C=N/Nc3nc4ccccc4[nH]3)o2)cc1 | 51.5 | 42.5 |
| Nc1nc(N)c(-c2cccc(C(F)(F)F)c2)c(Cc2cccc(C(F)(F)F)c2)n1 | 81.6 | 80.7 |
| O=C(CN(Cc1ccccc1)C(=O)CCl)c1cccc(Br)c1 | 99.3 | 93.5 |
| Cc1ccc(C(=O)Nc2ccc3c(c2)OCO3)cc1 | 75.8 | 63 |
| Cc1ccc(Cl)cc1N1CCN(C(=O)c2noc(C)c2[N+](=O)[O-])CC1 | 99.3 | 97.1 |
| COc1cccc(/C=C2/Sc3ccc(C(=O)NCCN4CCCCCC4)cc3NC2=O)c1 | 36 | 73.3 |
| Brc1ccc(-c2cn3ccccc3n2)cc1 | 50.8 | 62.2 |
| CC(=O)c1ccc(N2CCN(c3ccc4cc(S(=O)(=O)N5CCC(C)CC5)ccc4n3)CC2)cc1 | 56.4 | 19.2 |
| CCC(=O)N1CCN(c2ccc(NC(=O)c3cc4ccccc4o3)cc2Cl)CC1 | 79.6 | 54.4 |
| CC(C)(C)OC(=O)NCCCC[C@H](NC(=O)c1[nH]cnc1C(=O)Nc1ccccc1)C(=O)OC(C)(C)C | 74.2 | 58.6 |
| O=C(Nc1nc2c(s1)CCCC2)c1cccs1 | 71.3 | 82.1 |
| O=C(Nc1nnc(-c2ccccc2)o1)NC1CCCCC1 | 34.9 | 55.4 |
| Oc1ccc(-c2cn3ccccc3n2)cc1 | 45.3 | 45.5 |
| Nc1ccccc1C=C1Cc2ccccc2C1=O | 58.5 | 50 |
| O=C(Nc1ccc2nc3ccccc3nc2c1)c1ccccc1 | 47 | 32.9 |
| Cc1cnc(NC(=O)c2ccc(OCC3CCCO3)cc2)s1 (configuration not stated) | 93.3 | 94.7 |
| CNC(=O)c1cc(Oc2ccc(NC(=O)Nc3ccc(Cl)c(C(F)(F)F)c3)cc2)ccn1 | 88.9 | 63.2 |

| Structure (SMILES) | activity [1] [%] | activity [2] [%] |
| --- | --- | --- |
| COc1ccc(-c2ccc3c(c2)S(=O)(=O)c2cccc(C(=O)NCCOc4ccccc4Cl)c2C3=O)cc1OC | 91.2 | 77.8 |
| Cc1ccc(C(=O)n2c(N)nc3ccccc32)cc1 | 98.3 | 98.4 |
| Cc1ccn(-c2ccc(NC(=O)c3cccs3)cc2)n1 | 59.7 | 65.7 |
| COc1ccc(/C=C/C(=O)NC(=S)Nc2ccccn2)cc1 | 29 | 37.3 |
| O=C1CN(C(=O)Cn2ncc(Cl)c(Cl)c2=O)c2ccccc2N1 | 99.4 | 99.5 |
| CCc1nc(N2CCN(C(=O)CCl)CC2)c2c3c(sc2n1)CC(C)CC3 (configuration not stated) | 99.3 | 91.5 |
| CNc1nnc(-c2ccc(N(C)C)cc2)s1 | 73.4 | 61.2 |
| COc1ccc(C(C(=O)NC2CCCCC2)N(C(=O)CCl)c2ccc(Cl)cc2)cc1 (configuration not stated) | 98.4 | 98.9 |
| CC(C)Sc1cc(Cl)nc(NC(=O)Nc2ccccc2)n1 | 98.4 | 99.7 |
| C#CC(=O)N(c1ccc(OC)c(OC)c1)C(C(=O)NC1CCCC1)c1cccs1 (configuration not stated) | 99.3 | 99.5 |
| COc1ccc2nc(NN=C(C)c3ccccn3)cc(C)c2c1 | 74 | 80.1 |
| CCOC(=O)c1sc(N(Cc2ccccc2)C(=O)CCl)nc1C | 99.1 | 76.5 |
| O=C(Nc1nc(-c2nc3ccccc3s2)cs1)C1CC1 | 59 | 69.9 |
| CCOC(=O)c1cn(-c2ccc(F)c(F)c2F)c2c(F)c(F)c(F)cc2c1=O | 64 | 41.5 |
| O=C(COC(=O)c1n[nH]c2ccccc12)NC(=O)NC12CC3CC(CC(C3)C1)C2 | 51.5 | 57 |
| CC(C)C(=O)N1CCN(c2ccc(NC(=O)c3ccc([N+](=O)[O-])o3)cc2Cl)CC1 | 75.4 | 97.5 |
| COc1ccc(N2Cc3ccccc3C2=O)cc1 | 67 | 62.5 |
| Cn1c(C(=O)NCCC2=CCCCC2)cc2c(=O)n3ccccc3nc21 | 59.6 | 57.7 |
| CC(C)c1ccc(/C=c2\sc3n(c2=O)C(N)=C(C#N)C(c2ccc(C(C)C)cc2)C=3C(N)=O)cc1 (configuration not stated) | 76.7 | 77.9 |
| Cc1ccc(OCC(=O)NC(=S)Nc2ccccn2)c(Br)c1 | 86.3 | 81.9 |
| COc1ccc(/C=C/c2cc(-c3ccc(C)cc3)o[n+]2C)cc1 | 81.8 | 90.6 |

| Structure (SMILES) | activity [1] [%] | activity [2] [%] |
| --- | --- | --- |
| O=C(CC1CCCC1)Nc1nc2ccccc2[nH]1 | 49.7 | 62.4 |
| CCc1ccc(C2=NN(C(=O)OC)C(O)(C(F)(F)F)C2)cc1 (configuration not stated) | 45.8 | 59 |
| Cc1cccc(-n2ncc3c(NC4CCCCC4)ncnc32)c1 | 66.7 | 54.5 |
| Cc1cccc(NC(=S)NC(=O)c2oc3ccccc3c2C)n1 | 70 | 60.1 |
| Cc1ccc(-c2cc3onc(-c4ccccc4)c3c(=O)n2C)cc1 | 75 | 72.3 |
| O=C(CC1SC(=O)N(Cc2cccc3ccccc23)C1=O)Nc1nccs1 (configuration not stated) | 33 | 74.3 |
| CC(=O)n1cc(N(C(=O)CCl)c2ccccc2)c2ccccc21 | 99.6 | 99.8 |
| Cn1c2ccccc2c(=O)c2ccc(C#CC3(O)CCCCC3)cc21 | 91.3 | 83.4 |
| CC(C)c1onc(C(=O)N2CCN(c3ccc(F)cc3)CC2)c1[N+](=O)[O-] | 78.8 | 87.6 |
| Cc1ccc(-n2c(C3CC3c3ccc(Cl)cc3)n[nH]c2=S)cc1 (configuration not stated) | 52.8 | 46.7 |
| N/C(=N\OC(=O)c1ccc([N+](=O)[O-])cc1Cl)c1ccccn1 | 90.2 | 87.3 |
| COc1ccc(C(=O)/C=C/Nc2cc(C)ccn2)cc1 | 66.9 | 52.5 |
| CC(C)(C)OC(=O)NCc1ccc(CNC(=O)c2[nH]cnc2C(=O)Nc2ccccc2F)cc1 | 43.6 | 34.9 |
| COc1ccc(C(=O)Nc2ccccc2C(=O)N/N=C/c2cccc3ccccc23)cc1 | 98.8 | 95.8 |
| COc1ccc2nc(NC(=O)c3ccccc3F)sc2c1 | 78.1 | 73.8 |
| CC(C)OC(=O)c1sc2nc(-c3ccccc3)ccc2c1N | 58.5 | 60.3 |
| Fc1ccccc1-c1ccc(/C=N/Nc2nc3ccccc3[nH]2)o1 | 82.7 | 79.2 |
| CCCc1c(C(=O)N/N=C/C=C/c2ccccc2)nnn1-c1nonc1N | 47.5 | 50.4 |
| COc1ccccc1NC(CC(=O)c1ccccc1)C(=O)OCC(=O)c1ccc(C)cc1 (configuration not stated) | 65 | 69 |
